Drawing on paper PMC7862700, “An all-to-all approach to the identification of sequence-specific readers for epigenetic DNA modifications on cytosine”, this text covers binding signal for one sequence.

Assay in all cases: DAPPL (digital affinity profiling via proximity ligation, sequencing); 10 mM Tris-HCl pH 7.5, 50 mM NaCl, 1 mM DTT, 4% glycerol, room temperature, 30 min; GST-TFs on glutathione beads, 16-mer random dsDNA library, 0.1% formaldehyde crosslink after washing; high values mean tight binding
Assay [1] concerns the target T1, FLI1 (Homo sapiens, UniProt Q01543 1-452).
T1 sequence: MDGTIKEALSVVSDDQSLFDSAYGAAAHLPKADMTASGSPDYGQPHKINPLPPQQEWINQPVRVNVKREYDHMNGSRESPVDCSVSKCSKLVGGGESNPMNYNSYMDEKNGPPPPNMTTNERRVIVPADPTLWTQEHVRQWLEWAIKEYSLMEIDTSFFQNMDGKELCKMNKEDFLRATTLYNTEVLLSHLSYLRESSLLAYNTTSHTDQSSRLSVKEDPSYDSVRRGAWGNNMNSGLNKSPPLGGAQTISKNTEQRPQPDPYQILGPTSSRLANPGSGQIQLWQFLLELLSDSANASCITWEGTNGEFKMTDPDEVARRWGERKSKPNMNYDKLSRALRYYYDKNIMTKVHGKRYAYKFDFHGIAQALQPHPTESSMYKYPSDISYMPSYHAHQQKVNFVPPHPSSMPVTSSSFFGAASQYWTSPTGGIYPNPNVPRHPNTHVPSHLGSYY
The following applies: protein: recombinant; tags: N-terminal GST; dsDNA, one strand shown. Summed up:
(§1)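 Binding signal is each hexamer's read frequency for a factor divided by its frequency in the tag-only sample. The factors were GST-fused human transcription factors from yeast, captured on glutathione beads, DNA-barcoded and pooled with that sample. Pools were incubated with 200 nmole of a random double-stranded 16-mer DNA library in Tris/NaCl/DTT/glycerol buffer at room temperature for 30 min, then washed, crosslinked with 0.1% formaldehyde, proximity-ligated with BsaI/T4 ligase (1 h, 37 °C), PCR-amplified and sequenced on an Illumina NextSeq500.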

Assay [2] concerns the target T2, ELK1 (Homo sapiens, UniProt P19419 1-428).
T2 sequence: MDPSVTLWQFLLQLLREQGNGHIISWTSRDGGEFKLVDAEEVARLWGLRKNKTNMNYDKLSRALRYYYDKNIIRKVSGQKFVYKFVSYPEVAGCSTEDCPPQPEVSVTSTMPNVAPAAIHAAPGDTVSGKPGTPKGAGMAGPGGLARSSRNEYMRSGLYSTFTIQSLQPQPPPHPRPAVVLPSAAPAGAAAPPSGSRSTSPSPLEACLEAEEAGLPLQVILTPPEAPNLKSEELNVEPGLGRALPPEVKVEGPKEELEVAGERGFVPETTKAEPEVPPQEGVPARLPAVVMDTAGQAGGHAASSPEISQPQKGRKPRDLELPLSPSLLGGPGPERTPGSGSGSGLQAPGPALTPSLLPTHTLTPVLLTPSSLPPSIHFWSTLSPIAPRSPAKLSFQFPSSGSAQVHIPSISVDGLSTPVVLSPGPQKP
The following applies: protein: recombinant; tags: N-terminal GST; dsDNA, one strand shown. In short, it runs like this: as §1

In assay [3] the target is T3, GABPA (Homo sapiens, UniProt Q06546 1-454).
T3 sequence: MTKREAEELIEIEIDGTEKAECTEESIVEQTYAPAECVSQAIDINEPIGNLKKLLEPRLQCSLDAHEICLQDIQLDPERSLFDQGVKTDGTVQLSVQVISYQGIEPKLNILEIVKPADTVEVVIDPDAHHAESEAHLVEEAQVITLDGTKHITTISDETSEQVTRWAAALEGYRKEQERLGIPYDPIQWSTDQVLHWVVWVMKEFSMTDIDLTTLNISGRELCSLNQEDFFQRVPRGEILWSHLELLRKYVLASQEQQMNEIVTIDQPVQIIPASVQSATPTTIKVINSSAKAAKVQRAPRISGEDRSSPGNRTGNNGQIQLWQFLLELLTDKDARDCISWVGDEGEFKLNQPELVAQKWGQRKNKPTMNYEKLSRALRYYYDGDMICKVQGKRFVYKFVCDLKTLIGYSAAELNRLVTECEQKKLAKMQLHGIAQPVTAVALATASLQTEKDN
The conditions noted are these: protein: recombinant; tags: N-terminal GST; dsDNA, one strand shown. In short, it runs like this: as §1

In assay [4] the target is T4, ERG (Homo sapiens, UniProt P11308 1-479).
T4 sequence: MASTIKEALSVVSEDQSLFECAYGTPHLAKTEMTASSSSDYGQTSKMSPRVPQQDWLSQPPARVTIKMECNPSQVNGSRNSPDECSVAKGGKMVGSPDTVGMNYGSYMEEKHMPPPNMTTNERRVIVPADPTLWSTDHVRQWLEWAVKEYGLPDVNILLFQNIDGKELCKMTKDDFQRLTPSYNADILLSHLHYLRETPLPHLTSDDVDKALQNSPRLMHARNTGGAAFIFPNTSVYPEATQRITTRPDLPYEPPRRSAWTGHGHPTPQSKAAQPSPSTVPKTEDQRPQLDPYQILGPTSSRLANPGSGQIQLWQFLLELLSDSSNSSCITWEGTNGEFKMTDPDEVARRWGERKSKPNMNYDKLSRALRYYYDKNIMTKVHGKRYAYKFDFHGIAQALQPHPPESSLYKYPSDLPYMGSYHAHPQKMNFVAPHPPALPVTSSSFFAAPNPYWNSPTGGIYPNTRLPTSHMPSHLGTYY
The conditions noted are these: protein: recombinant; tags: N-terminal GST; dsDNA, one strand shown. In short, it runs like this:
as §1

Assay [5] has as its target ELF1 (Homo sapiens, UniProt P32519 1-619). The conditions noted are these: protein: recombinant; tags: N-terminal GST; dsDNA, one strand shown. Summed up:
as §1

The target of assay [6] is T5, EHF (Homo sapiens, UniProt Q9NZC4 1-300).
T5 sequence: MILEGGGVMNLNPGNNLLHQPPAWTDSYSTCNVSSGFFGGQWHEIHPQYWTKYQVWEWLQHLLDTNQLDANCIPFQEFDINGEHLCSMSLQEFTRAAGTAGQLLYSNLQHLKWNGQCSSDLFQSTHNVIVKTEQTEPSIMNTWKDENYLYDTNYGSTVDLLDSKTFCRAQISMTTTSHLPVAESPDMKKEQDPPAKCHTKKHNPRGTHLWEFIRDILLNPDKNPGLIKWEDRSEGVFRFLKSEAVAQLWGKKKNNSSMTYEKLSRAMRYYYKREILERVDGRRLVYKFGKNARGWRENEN
The following applies: protein: recombinant; tags: N-terminal GST; dsDNA, one strand shown. In short, it runs like this:
as §1

Assay [7] addresses SPI1 (Homo sapiens, UniProt P17947 1-270). The conditions noted are these: protein: recombinant; tags: N-terminal GST; dsDNA, one strand shown. In short, it runs like this: as §1
Assay [8] addresses SPIB (Homo sapiens, UniProt Q01892 1-262). The following applies: protein: recombinant; tags: N-terminal GST; dsDNA, one strand shown. In short, it runs like this:
as §1

Assay [9] addresses T6, ELK3 (Homo sapiens, UniProt P41970 1-407).
T6 sequence: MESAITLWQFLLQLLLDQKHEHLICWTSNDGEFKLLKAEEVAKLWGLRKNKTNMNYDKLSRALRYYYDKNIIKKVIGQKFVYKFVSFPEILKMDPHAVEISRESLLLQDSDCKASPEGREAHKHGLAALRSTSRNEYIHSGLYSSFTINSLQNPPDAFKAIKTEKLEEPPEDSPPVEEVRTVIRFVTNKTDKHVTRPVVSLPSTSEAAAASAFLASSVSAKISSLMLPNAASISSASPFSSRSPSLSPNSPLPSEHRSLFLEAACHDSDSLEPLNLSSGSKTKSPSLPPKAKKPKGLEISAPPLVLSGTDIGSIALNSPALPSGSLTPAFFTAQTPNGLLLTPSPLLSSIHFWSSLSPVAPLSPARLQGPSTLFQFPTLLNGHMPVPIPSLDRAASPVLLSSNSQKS
The following applies: protein: recombinant; tags: N-terminal GST; dsDNA, one strand shown. Summed up: as §1

The target of assay [10] is T7, FEV (Homo sapiens, UniProt Q99581 1-238).
T7 sequence: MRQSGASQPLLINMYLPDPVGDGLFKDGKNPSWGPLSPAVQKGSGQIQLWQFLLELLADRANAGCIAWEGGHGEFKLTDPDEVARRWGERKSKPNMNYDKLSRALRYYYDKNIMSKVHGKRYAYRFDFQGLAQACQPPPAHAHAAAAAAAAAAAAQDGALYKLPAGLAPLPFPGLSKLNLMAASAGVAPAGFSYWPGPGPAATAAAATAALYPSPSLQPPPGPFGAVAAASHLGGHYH
The following applies: protein: recombinant; tags: N-terminal GST; dsDNA, one strand shown. Summed up:
as §1

Assay [11] has as its target ETV5 (Homo sapiens, UniProt P41161 1-510). The conditions noted are these: protein: recombinant; tags: N-terminal GST; dsDNA, one strand shown. In short, it runs like this: as §1
The target of assay [12] is HSF1 (Homo sapiens, UniProt Q00613 1-529). The following applies: protein: recombinant; tags: N-terminal GST; chain copies: 3; dsDNA, one strand shown. Summed up: as §1
Assay [13] concerns the target T8, SPIC (Homo sapiens, UniProt Q8N5J4 1-248).
T8 sequence: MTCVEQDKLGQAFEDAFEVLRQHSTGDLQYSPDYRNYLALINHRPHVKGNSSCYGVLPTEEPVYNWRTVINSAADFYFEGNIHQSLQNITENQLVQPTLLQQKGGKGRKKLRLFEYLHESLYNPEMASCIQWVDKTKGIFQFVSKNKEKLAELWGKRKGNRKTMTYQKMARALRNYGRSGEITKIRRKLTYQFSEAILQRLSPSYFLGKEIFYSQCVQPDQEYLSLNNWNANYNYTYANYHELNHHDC
The following applies: protein: recombinant; tags: N-terminal GST; dsDNA, one strand shown. In short, it runs like this:
as §1

Assay [14] deals with ELF4 (Homo sapiens, UniProt Q99607 1-663). The following applies: protein: recombinant; tags: N-terminal GST; dsDNA, one strand shown. In short, it runs like this: as §1
Assay [15] has as its target T9, ELK4 (Homo sapiens, UniProt P28324-2 1-405).
T9 sequence: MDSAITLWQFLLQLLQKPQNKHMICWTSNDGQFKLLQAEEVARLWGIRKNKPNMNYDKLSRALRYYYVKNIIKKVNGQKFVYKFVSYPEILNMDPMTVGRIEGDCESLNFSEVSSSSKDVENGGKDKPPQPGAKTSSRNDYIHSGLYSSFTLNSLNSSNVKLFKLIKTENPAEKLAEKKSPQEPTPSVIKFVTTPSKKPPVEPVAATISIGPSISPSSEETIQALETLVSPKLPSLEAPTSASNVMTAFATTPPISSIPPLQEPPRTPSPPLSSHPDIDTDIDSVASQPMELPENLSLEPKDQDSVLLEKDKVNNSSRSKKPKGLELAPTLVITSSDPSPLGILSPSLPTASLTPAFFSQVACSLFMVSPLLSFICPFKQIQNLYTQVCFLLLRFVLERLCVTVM
The following applies: protein: recombinant; tags: N-terminal GST; dsDNA, one strand shown. Summed up:
as §1

The target of assay [16] is T10, ETV2 (Homo sapiens, UniProt O00321 1-342).
T10 sequence: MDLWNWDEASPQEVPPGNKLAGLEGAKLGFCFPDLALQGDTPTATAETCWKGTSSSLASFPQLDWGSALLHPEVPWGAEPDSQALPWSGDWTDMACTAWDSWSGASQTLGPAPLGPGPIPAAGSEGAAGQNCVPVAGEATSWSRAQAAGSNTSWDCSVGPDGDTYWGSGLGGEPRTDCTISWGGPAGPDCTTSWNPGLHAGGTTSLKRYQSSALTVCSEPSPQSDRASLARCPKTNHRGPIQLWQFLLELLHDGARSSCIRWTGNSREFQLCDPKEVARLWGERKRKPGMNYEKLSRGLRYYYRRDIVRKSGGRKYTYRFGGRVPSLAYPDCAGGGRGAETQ
The conditions noted are these: protein: recombinant; tags: N-terminal GST; dsDNA, one strand shown. In short, it runs like this:
as §1

Assay [17] addresses T11, ELF3 (Homo sapiens, UniProt P78545 1-371).
T11 sequence: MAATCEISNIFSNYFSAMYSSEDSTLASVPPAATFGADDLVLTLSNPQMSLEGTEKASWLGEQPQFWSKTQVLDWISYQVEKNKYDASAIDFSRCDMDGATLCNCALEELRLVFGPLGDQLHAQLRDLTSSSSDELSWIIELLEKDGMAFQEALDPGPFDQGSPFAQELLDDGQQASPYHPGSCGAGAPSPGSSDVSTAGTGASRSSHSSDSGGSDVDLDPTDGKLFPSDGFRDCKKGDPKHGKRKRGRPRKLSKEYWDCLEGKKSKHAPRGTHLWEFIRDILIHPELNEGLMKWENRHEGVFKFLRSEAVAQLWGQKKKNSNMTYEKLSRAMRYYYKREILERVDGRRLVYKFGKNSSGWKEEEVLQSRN
The conditions noted are these: protein: recombinant; tags: N-terminal GST; dsDNA, one strand shown. Summed up:
as §1

Assay [18] concerns the target CRX (Homo sapiens, UniProt O43186 1-299). The conditions noted are these: protein: recombinant; tags: N-terminal GST; dsDNA, one strand shown. Summed up: as §1
In assay [19] the target is ETV1 (Homo sapiens, UniProt P50549 1-477). The conditions noted are these: protein: recombinant; tags: N-terminal GST; dsDNA, one strand shown. Summed up: as §1
ETV1, sequence (P50549 whole entry): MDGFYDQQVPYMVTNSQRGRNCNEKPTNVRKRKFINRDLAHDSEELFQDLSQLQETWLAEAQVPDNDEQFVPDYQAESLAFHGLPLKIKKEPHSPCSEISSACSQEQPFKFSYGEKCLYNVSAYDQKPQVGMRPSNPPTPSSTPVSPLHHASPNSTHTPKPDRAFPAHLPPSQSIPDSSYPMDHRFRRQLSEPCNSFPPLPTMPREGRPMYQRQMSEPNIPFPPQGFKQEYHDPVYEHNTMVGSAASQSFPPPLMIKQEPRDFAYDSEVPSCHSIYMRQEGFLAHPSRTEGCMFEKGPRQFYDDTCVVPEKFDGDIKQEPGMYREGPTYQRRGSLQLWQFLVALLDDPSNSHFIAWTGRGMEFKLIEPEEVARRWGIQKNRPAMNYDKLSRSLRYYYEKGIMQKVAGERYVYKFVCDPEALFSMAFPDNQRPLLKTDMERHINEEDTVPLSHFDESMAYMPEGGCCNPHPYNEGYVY

ETV5, sequence (P41161 whole entry): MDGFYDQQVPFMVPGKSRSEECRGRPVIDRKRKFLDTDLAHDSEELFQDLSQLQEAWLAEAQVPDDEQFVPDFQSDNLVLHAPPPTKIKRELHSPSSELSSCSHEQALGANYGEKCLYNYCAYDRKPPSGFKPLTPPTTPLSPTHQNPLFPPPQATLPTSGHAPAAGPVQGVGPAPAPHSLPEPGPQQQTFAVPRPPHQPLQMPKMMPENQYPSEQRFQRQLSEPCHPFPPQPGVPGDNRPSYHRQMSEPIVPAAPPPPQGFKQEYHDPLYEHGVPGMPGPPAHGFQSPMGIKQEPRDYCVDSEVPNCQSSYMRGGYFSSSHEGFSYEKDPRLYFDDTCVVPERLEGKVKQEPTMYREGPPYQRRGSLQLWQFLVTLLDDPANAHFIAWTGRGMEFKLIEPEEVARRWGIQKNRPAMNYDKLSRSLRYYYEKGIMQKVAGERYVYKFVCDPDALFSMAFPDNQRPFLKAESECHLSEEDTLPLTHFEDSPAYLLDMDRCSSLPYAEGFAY
ELF1, sequence (P32519 whole entry): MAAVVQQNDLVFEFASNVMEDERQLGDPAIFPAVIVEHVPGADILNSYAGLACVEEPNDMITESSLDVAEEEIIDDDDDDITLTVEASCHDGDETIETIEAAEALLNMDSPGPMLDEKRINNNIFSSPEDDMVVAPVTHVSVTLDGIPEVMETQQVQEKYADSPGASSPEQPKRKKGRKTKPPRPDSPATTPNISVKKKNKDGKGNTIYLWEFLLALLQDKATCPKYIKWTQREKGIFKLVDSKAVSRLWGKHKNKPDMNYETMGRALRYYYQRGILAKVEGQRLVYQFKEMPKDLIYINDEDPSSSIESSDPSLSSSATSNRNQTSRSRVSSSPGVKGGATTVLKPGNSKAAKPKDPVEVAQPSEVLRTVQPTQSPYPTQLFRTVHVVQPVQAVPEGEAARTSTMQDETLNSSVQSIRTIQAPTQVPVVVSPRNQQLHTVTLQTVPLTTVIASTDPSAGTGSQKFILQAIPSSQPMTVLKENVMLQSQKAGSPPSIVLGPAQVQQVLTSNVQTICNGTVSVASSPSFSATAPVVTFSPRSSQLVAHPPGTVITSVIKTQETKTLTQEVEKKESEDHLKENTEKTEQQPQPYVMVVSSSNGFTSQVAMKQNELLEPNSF
HSF1, sequence (Q00613 whole entry): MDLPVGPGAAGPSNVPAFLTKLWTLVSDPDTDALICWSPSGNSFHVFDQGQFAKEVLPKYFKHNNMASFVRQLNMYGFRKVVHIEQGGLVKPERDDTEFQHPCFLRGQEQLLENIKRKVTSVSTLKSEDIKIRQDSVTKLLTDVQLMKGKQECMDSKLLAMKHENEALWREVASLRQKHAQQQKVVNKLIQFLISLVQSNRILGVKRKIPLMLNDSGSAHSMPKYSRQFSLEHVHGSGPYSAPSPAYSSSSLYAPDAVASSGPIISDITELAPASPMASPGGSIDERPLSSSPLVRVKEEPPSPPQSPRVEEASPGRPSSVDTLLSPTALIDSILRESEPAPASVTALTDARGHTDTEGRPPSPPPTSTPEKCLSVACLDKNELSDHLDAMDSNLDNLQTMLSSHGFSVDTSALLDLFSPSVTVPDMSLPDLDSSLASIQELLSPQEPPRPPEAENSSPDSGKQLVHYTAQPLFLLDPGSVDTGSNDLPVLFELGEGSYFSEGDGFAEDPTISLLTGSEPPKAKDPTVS
ELF4, sequence (Q99607 whole entry): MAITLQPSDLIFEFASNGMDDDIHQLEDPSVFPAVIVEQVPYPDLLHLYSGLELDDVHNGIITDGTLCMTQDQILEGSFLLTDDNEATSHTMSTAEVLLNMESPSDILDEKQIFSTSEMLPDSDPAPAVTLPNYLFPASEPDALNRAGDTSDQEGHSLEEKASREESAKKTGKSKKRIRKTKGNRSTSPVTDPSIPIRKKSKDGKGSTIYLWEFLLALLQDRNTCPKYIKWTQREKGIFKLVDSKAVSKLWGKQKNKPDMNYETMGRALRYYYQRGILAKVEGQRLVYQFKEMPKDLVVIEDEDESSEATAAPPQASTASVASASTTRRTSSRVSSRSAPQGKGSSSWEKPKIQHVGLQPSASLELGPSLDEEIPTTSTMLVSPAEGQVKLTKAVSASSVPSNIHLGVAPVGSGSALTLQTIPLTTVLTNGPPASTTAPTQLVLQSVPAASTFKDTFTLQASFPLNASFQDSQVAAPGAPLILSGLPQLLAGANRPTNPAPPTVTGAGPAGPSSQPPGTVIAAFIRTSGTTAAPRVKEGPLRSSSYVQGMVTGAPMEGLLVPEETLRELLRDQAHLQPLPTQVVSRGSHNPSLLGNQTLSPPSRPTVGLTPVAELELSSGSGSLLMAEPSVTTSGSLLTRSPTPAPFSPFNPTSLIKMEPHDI
CRX, sequence (O43186 whole entry): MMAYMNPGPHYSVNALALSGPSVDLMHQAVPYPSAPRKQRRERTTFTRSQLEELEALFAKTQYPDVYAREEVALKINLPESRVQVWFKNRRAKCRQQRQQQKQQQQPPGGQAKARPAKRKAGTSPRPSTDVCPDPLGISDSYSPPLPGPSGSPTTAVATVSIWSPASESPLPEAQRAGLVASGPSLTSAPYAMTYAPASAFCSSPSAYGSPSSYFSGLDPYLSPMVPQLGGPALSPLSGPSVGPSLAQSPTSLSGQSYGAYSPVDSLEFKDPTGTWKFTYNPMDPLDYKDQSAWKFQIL
SPIB, sequence (Q01892 whole entry): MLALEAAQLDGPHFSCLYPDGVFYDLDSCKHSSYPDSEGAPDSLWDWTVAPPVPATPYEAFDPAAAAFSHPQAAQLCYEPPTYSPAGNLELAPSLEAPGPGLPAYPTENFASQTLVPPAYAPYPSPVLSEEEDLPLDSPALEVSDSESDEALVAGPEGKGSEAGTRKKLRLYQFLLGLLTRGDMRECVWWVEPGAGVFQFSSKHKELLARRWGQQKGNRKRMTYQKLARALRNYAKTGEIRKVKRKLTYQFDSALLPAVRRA

For AGCCCC, the binding signal is 1.09 fold enrichment (6-mer frequency, TF over GST control) in [1]; 1.01 fold enrichment (6-mer frequency, TF over GST control) in assay [2]; 1.11 fold enrichment (6-mer frequency, TF over GST control) in assay [3]; 1.06 fold enrichment (6-mer frequency, TF over GST control) in assay [4]; 1.05 fold enrichment (6-mer frequency, TF over GST control) in [5]; 1.05 fold enrichment (6-mer frequency, TF over GST control) in assay [6]. In addition, the binding signal in assay [7] was 1.02 fold enrichment (6-mer frequency, TF over GST control); in [8], 1.08 fold enrichment (6-mer frequency, TF over GST control); in assay [9] it was 1.07 fold enrichment (6-mer frequency, TF over GST control); in assay [10], 1.12 fold enrichment (6-mer frequency, TF over GST control); in [11], 1.14 fold enrichment (6-mer frequency, TF over GST control); in [12], 1.02 fold enrichment (6-mer frequency, TF over GST control). The binding signal in [13] is 1.09 fold enrichment (6-mer frequency, TF over GST control); in assay [14], 1.07 fold enrichment (6-mer frequency, TF over GST control); in assay [15], 1.17 fold enrichment (6-mer frequency, TF over GST control); in assay [16], 1.23 fold enrichment (6-mer frequency, TF over GST control); in assay [17] it was 1.15 fold enrichment (6-mer frequency, TF over GST control); in [18], 1.17 fold enrichment (6-mer frequency, TF over GST control). Besides, the binding signal in [19] was 1.02 fold enrichment (6-mer frequency, TF over GST control).
